A selection: hits, their analogues and other compounds. The true share with any hit is near 11%.
G9a inh: G9a (human) methyltransferase inhibition; 350,000 compounds, 8.8% hits; G9a H3K9 monomethylation, AlphaScreen, 2 h; Q96KQ7; Potency, µM (highest dose often 102 µM), for the others: top-dose activity, negative = inhibition, usual class: inhibitors; AID 504332; further: on the % scale 0 is the no-effect control and ±100 the full control effect; nearly all actives have a fitted effect of over 75% in size
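Readings reflect AlphaScreen signal from monomethyl-H3K9 antibody detection. HMT at 20 nM; substrate b-H3K9 500 nM; cofactor SAM 20 uM; 2 h RT reaction; compounds tested as titrations in qHTS with 15 min preincubation.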
JMJD2A Tudor inh: JMJD2A Tudor domain (human) inhibition; O75164; AlphaScreen JMJD2A-Tudor / H3K4me3 peptide binding; Potency, µM (top dose mostly 114 µM), for inactives: at the top dose activity change, negative = inhibition, usual class: inhibitors; 390,000 compounds, 4.4% hits; AID 504339; further: on the % scale 0 is the no-effect control and ±100 the full control effect; nearly all actives have a fitted effect of over 50% in size
Target sequence (O75164 whole entry, looked up, the tested form may be a part): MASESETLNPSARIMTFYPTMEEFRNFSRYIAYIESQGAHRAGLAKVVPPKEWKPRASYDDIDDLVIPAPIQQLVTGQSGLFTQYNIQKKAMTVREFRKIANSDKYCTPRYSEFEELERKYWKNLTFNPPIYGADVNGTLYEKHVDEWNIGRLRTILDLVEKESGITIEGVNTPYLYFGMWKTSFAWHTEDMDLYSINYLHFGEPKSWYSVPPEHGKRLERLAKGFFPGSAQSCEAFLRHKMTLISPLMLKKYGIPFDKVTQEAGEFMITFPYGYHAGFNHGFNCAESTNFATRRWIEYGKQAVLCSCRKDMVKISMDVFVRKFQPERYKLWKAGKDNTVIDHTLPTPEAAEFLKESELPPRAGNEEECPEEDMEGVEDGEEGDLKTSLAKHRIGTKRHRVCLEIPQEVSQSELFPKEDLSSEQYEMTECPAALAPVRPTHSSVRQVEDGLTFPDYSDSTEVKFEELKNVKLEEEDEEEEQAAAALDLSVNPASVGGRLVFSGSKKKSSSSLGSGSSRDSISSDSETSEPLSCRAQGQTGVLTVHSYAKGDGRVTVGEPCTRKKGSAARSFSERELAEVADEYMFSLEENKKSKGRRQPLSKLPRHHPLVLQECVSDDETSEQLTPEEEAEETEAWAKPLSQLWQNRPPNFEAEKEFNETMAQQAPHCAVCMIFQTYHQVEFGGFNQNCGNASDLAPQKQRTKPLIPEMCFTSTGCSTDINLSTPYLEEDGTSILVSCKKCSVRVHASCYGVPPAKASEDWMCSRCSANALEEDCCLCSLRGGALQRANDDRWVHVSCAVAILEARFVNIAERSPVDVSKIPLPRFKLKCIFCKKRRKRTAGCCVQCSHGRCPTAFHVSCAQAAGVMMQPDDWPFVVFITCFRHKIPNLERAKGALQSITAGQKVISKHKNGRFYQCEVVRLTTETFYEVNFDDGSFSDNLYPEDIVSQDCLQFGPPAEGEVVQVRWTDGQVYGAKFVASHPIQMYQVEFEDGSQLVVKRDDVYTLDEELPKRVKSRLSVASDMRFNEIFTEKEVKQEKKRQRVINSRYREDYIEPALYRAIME
L3MBTL1 inh: L3MBTL1 (human) inhibition. 230,000 compounds, 0.66% hits. AlphaScreen L3MBTL1–H3K9me1 peptide binding. Q9Y468. Potency, µM (titrated, usually from 57.1 µM), inactives show top-dose activity, negative = inhibition, most hits filed as inhibitors; further: on the % scale 0 is the no-effect control and ±100 the full control effect; nearly all actives have a fitted effect of over 60% in size
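AlphaScreen assay: L3MBTL1 (50 nM final) was preincubated 30 min at room temperature with biotinylated H3(1-15)K9me1 peptide (75 nM final), then 30 min with library compounds; streptavidin donor and nickel chelate acceptor beads (10 ug/mL final) added, 30 min dark.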
BAZ2B block: blocks human BAZ2B; Q9UIF8; AID 504333; Potency, µM (highest dose often 114 µM), for inactives: at the top dose activity change, negative = inhibition, usual class: inhibitors; AlphaScreen BAZ2B-H3K14Ac peptide displacement; 360,000 compounds, 4.4% hits; further: on the % scale 0 is the no-effect control and ±100 the full control effect; nearly all actives have a fitted effect of over 60% in size
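BAZ2B 50 nM plus b-H3(5-23)K14Ac 50 nM, PBS pH 7.4/0.01% Tween-20, 30 min RT; compound added (max 110 uM), 30 min RT; streptavidin donor/Ni-chelate acceptor beads 10 ug/mL final, 20 min dark; AlphaScreen read.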
HP1b chromo inh: blocks HP1-beta chromodomain binding to methylated histone tails; P83916; AlphaScreen HP1-beta / biotin-H3K9me3 peptide binding; Potency, µM (doses to about 114 µM), for inactives: at the highest dose activity change, negative = inhibition, usual class: inhibitors; 390,000 compounds, 0.56% hits; further: nearly all actives have a fitted effect of over 70% in size
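HP1-beta protein (50 nM final) preincubated 30 min at room temperature with biotinylated H3(1-18)K9me3 peptide (50 nM) in PBS pH 7.4, 0.01% Tween-20, then compound added for 30 min. AlphaScreen streptavidin donor/nickel chelate acceptor beads (10 ug/mL final), 30 min dark, luminescence read.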
* marks the source's active call; other numbers are inactive results; ? = inconclusive; . = no result shown; ! = a repeat was not active; [ ] = dose if it differs, or a comment. The call rests on the fitted dose curve; in most records, active means well fitted inhibition curve with a large enough effect; inconclusive means small, poorly fitted or top-dose-only effect; inactive means no such curve, though single readings can be large or run the other way. Potency means the concentration at half of the fitted maximal effect.

SMILES | G9a inh | JMJD2A Tudor inh | L3MBTL1 inh | BAZ2B block | HP1b chromo inh
CCOC(=O)C(NS(=O)(=O)c1ccccc1)(C(F)(F)F)P(=O)(OCC(C)C)OCC(C)C (centres undefined) | 10µM* | -16% | . | 2% | 13%
COc1cc(CNCc2ccco2)ccc1OCc1ccccc1 | 35µM* | 4µM* | -1% | ? | ?
COc1ccc(-c2cc(-c3n[nH]c(=S)n3-c3ccccc3Cl)[nH]n2)cc1 | 7.9µM* | -20% | -17% | -35% | 20%
O=C(CSC1=Nc2ccccc2N=C(c2ccc(F)cc2)C1)NCc1ccccc1 | 11%[59 µM] | -13% | . | -5% | 11%[57 µM]
O=C(NNC(=O)c1ccco1)c1csc(N2CCOCC2)n1 | 7.1µM* | -1% | 1% | ? | 37%
c1cc(CN2CCN(C3CCCCCC3)CC2)ccn1 | 1.8µM* | 20µM* | 3% | . | ?
CCN(CC)c1ccc(NC(=O)OC)cc1 | 3.5µM* | ? | . | ? | -29%
COc1cccc(NC(=O)CCc2c(C)nc3ncnn3c2C)c1 | 7%[59 µM] | -17% | . | -10% | 36%
COc1ccc(C(=O)CN2C3=NCCCN3c3ccccc32)cc1OC | 45µM* | -12% | 1% | -6% | 10%
CCc1cccc(C)c1NC(=O)c1cc(S(=O)(=O)N(Cc2ccc(C(=O)OC)cc2)Cc2ccc(OC)c(OC)c2)ccc1F | 7%[59 µM] | -6% | . | -1% | 30%
Brc1ccccc1OCCNCc1ccccc1 | 7.9µM* | ? | . | 50µM* | ?
O=c1cnc2cncnc2n1Cc1ccc(F)cc1 | 11%[0.501 µM] | . | . | . | .
CCN(CC)c1ccc(NC(=S)NC(=O)C2CCC2)cc1 | 40µM* | 45µM* | . | 22µM* | ?
COc1cccc(Nc2ncccc2C(=O)NCc2ccccc2)c1 | 8.9µM* | -25% | 3% | 1% | 13%
CCCCn1c(N)c(N(CC(C)C)C(=O)c2cc(S(=O)(=O)N3CCCCC3)ccc2C)c(=O)[nH]c1=O | ? | -4% | 6% | -1% | 5%
O=C1C=CC(=O)N1c1ccc2ccccc2c1 | . | 18µM* | . | . | ?
Cc1ccc(C(=O)N/N=C/c2cccc(OC(=O)/C=C/c3ccco3)c2)cn1 | 45µM* | -4%[11.4 µM] | 32µM* | 50µM* | ?
S=c1[nH]nc(-c2cccnc2)n1/N=C/C=C/c1ccccc1 | 1.8µM* | 7.1µM* | -8% | -33% | -19%
Cc1ccc2nc3sc(C(=O)NCc4ccco4)c(N)c3cc2c1 | 1.6µM* | -21% | -1% | -30% | 45%
CCC12CCCN3CCC4(C(=C(C(=O)OC)C1)Nc1ccccc14)C32 (centres undefined) | 2.8µM* | ? | -2% | ? | -11%
Cc1cc(N2CCN(C)CC2)nc2ccc(NC(=O)Nc3ccccc3Cl)cc12 | ? | -27% | . | -11%[57.1 µM] | 4%
CN(C)c1ncc2nc(CCc3ccccc3)c(=O)n(Cc3ccc(F)cc3)c2n1 | -3%[12.7 µM] | . | . | . | .
O=c1[nH]c(=S)[nH]c2sc3c(c12)CCCCCC3 | 2.2µM* | ? | -2% | -27% | -6%
Cc1noc(NS(=O)(=O)c2ccc(NC(=O)c3cnc4scc(C)n4c3=O)cc2)c1C | 50µM* | ? | 2% | -8% | 7%
COc1cccc(NC(=O)c2cn(C3CCCCC3)c(=O)c3c2c2ccccc2n3C)c1 | -7%[59 µM] | -3% | . | -11% | 22%
SMILES | G9a inh | JMJD2A Tudor inh | L3MBTL1 inh | BAZ2B block | HP1b chromo inh
CSC1=C(C#N)C(c2ccc(Cl)cc2)C2=C(CC(C)(C)CC2=O)N1 (centres undefined) | ? | 1% | 4% | 11% | 65%
O=C(NCc1ccco1)c1ccc(Oc2ccccc2)cc1 | ? | -32% | . | -13% | -2%
Cc1c(C)n(C)c2ccc(C(=O)NCCCN3CCCC3)cc12 | 50µM* | ? | . | ? | -5%
COC1=C(OC)C(=O)c2ccccc2C1=O | 20µM*! | . | . | . | .
Nc1nnc(SCc2ccc([N+](=O)[O-])cc2)s1 | -15% | -3% | 19% | -1% | 40%
COc1ccc2c(c1)c(C(=O)N/N=C/c1ccc(O)c(O)c1)c(C)n2C | 50µM* | -26% | -4% | ? | -6%
COCCN(C(=O)CSc1nnc(-c2cccc(F)c2)n1N)c1c(N)n(Cc2ccccc2)c(=O)[nH]c1=O | 10%[0.501 µM] | -5% | 2% | -3% | 46%
COc1ccc([N+](=O)[O-])cc1NC(=S)NC(NC(C)=O)C(Cl)(Cl)Cl (centres undefined) | 40µM* | -12% | 1% | -11% | -1%
Cc1ccc(-c2noc(C3CCCN(C(=O)C4CCCCC4)C3)n2)o1 (centres undefined) | 11µM* | -14% | . | -6% | 17%
CCn1c2ccccc2c2cc(CN3CCN(Cc4cc(OC)ccc4O)CC3)ccc21 | 10µM* | 1µM* | -28% | 20µM* | ?
Cc1c(C(=O)OC(C)C(C)C[N+](C)(C)C)oc2ccccc12 (centres undefined) | 13µM* | 56µM* | . | -20% | 14%
CCC(=O)N1c2ccc(S(=O)(=O)NCc3ccc(F)cc3)cc2CC1C (centres undefined) | 20%[59 µM] | 1% | . | . | 56%
COc1ccc(-c2cc(-c3ccc(Cl)cc3)c(C#N)c(SCC(=O)O)n2)cc1 | ? | 79µM* | ? | ? | ?
O=C(CCC(=O)N1CC2CCCN2c2ccccc21)NCc1ccccc1F (centres undefined) | -26%[59 µM] | 45µM* | . | -32% | 35%
COc1ccccc1N1CCN(Cc2cc(COC(C)C)c3cccnc3c2O)CC1 | -50%[59 µM] | 22µM* | . | 4µM* | 12%
COc1ccc(C)cc1NC(=O)C1CCN(S(=O)(=O)c2ccc3[nH]c(=O)oc3c2)CC1 | -1%[59 µM] | -26% | . | -3% | -10%
CC(C)N1C(=O)/C(=C/c2nc3ccccc3c(=O)n2-c2ccccc2)c2ccccc21 | 10µM* | 20µM* | ? | 35µM* | 25µM*
CC1(C)OC(=O)C2(Cc3ccc(Br)cc3N3CCCCC32)C(=O)O1 (centres undefined) | . | 56µM* | . | . | 5%

Source: PubChem
